Hits are enriched below; roughly 12% of the tested compounds scored in any of these assays.
Shiga inhibitor: A qHTS for Small Molecule Inhibitors of Shiga Toxin; AID 2315, 2010; Vero cells, Shiga toxin protein synthesis inhibition reporter; inhibition, % at 38.7 µM; actives 9.2% (n = 290,000); in the data active means inhibition mostly above about 28%, no sharp cut-off; inactive means mostly below about 43%; further: 0% is about no effect
LASV entry inh: qHTS for Inhibitors of binding or entry into cells for Lassa Virus | Lassa virus pseudotype entry inhibition, cell reporter | Potency, µM (titrated, usually from 37.9 µM), without a hit: at the top dose activity change, negative = inhibition, actives largely listed as inhibitors | actives 1.2% (n = 300,000); calls by dose curve; tested in HEK293 cells; further: potency means the concentration at half of the fitted maximal effect; on the % scale 0 is the no-effect control and ±100 the full control effect; nearly all actives have a fitted effect of over 50% in size
CHX counter: Cycloheximide Counterscreen for Small Molecule Inhibitors of Shiga Toxin. cell reporter, cycloheximide protein synthesis inhibition counterscreen. max response, %. actives 12% (n = 300,000); in the data active means max response mostly above about 13%, no sharp cut-off; inactive means mostly below about 14%; further: read at 38.3 µM for the half of the compounds with a filed dose; 0% is about no effect
MARV entry inh: qHTS for inhibitors of binding or entry into cells for Marburg Virus | Potency, µM (highest dose often 37.8 µM), without a hit: top-dose activity change, negative = inhibition, actives largely listed as inhibitors | actives 1.8% (n = 300,000) | Marburg virus pseudotyped entry inhibition, cell reporter; calls by dose curve; tested in HEK293 cells; further: potency means the concentration at half of the fitted maximal effect; on the % scale 0 is the no-effect control and ±100 the full control effect
Active calls of the source: *; ? = inconclusive; · = no result shown; ! = not confirmed by another sample; [ ] = another dose, or the depositor's remark.

SMILES	Shiga inhibitor	LASV entry inh	CHX counter	MARV entry inh
N#Cc1nc(Cc2ccccc2)oc1NCc1ccccc1Cl	40.7*	5.1%	48.3*	-3.2%
O=C(CCC1CCCCC1)Nc1ccccc1C(=O)N1CCOCC1	10.8	3.2%	0.5	-2.5%[46.1 µM]
COc1cccc([C@@H]2Oc3ccc(Br)cc3C(=O)[C@@H]2OC(=O)N[C@H]2CCCc3ccccc32)c1	·	·	·	-11.4%[14.2 µM]
CCOC(=O)Cn1c(=S)[nH]c2c(oc3ccc(Cl)cc32)c1=O	-6.3	17.6%	-1.5	25.5%
Cc1cccc(Nc2ncnc3nc[nH]c23)c1	64.6*	·	38.5*	·
CC(Cc1cccnc1)NC(=O)c1cc(COc2ccc(F)cc2Cl)on1 (stereo not given)	35.4	-11.2%	14.7	12.9%
COC(=O)C1=C(C)N(CC2CC2)C(=O)N[C@H]1c1ccccc1	·	·	·	-5.3%[14.2 µM]
Cc1cccc(NC(=O)CCc2ccccc2)c1	111.1	29.8%	54.4*	16.7%
COc1ccc(CC(=O)OCC(=O)N2CCCc3ccccc32)cc1OC	·	12.3%	·	8.7%[46.1 µM]
COc1ccc(C(=O)n2c(SC)nc3cc4c(cc32)OCCO4)cc1	52.3*	7.0%	49.3*	27.8%
Cc1cc(C)n2c(nc3ccccc32)c1C(=O)NN	18.0*	-11.7%[46.1 µM]	45.3*	-2.0%[46.1 µM]
O=C(c1ccco1)N1CCN(c2ccc([N+](=O)[O-])cc2F)CC1	39.7*	14.5%[46.1 µM]	12.9*	17.8%[46.1 µM]
O=C1Nc2ccc(-c3cccnc3)cc2C1=Cc1cc(Br)c(O)c(Br)c1	·	12.5µM*	·	·
O=C(OCC1OC(n2cnc3c(N(C(=O)c4ccccc4)C(=O)c4ccccc4)ncnc32)C(O)C1F)c1ccccc1 (stereo not given)	-20.3	13µM*	-1.4	-8.5%
O=C(c1ccco1)N1CCN(C(=O)C2CCCc3c2[nH]c2ccc(Cl)cc32)CC1 (stereo not given)	-5.2	4.47µM*	-1.7	2.82µM*
COc1cccc(-c2noc(CCCC(=O)N3CCOCC3)n2)c1	-7.6	·	15.5	·
CN(C)S(=O)(=O)NCCNc1ccc(C(F)(F)F)cc1[N+](=O)[O-]	9.4	19.0%	12.1*	6.0%
O=C(c1cccc(N2C(=O)C3CC=CCC3C2=O)c1)N1CCCc2ccccc21 (stereo not given)	74.5*	3.6%	35.5*	7.8%
CCN(CC)C(=N)/C(C#N)=N/Nc1ccccc1	92.6*	12.9%	39.4*	9.0%
Cc1ccc(OCCNC(=O)c2ccccc2N)cc1	26.8*	·	12.9*	·
O=C(NC(N1CCOCC1)C(Cl)(Cl)Cl)c1ccc(Br)cc1 (stereo not given)	10.3	?	12.9	-14.8%[46.1 µM]
CC(=Nc1ccccc1N)c1c(O)n(C)c(=O)[nH]c1=O	75.9*	1.2%	50.0*	7.6%
Cc1occc1C(=O)NCCc1ccc(Cl)cc1	5.5	16.9%	15.5	-3.0%
O=C(c1cc(COc2ccccc2)on1)N1CCCC(CN2CCOCC2)C1 (stereo not given)	30.9*	·	25.6*	·
Cc1c(Cl)cccc1NC(=O)c1cc(-c2ccccc2O)n[nH]1	35.6	?	18.4*	26.5%
SMILES	Shiga inhibitor	LASV entry inh	CHX counter	MARV entry inh
Cc1ccc(C)c(C(C)NC(=O)C2C3CCC(O3)C2C(=O)O)c1 (stereo not given)	0.4	·	-2.4	·
O=C(CC1(C(F)(F)F)OCCO1)Nc1ccc2c(c1)OCO2	-5.4	9.8%	0.8	16.0%
COc1ccc(OC)c(Nc2c3c(nc4ccccc24)CCC3)c1	-1.7	?	-4.5	2.82µM*
CC(C)OCC(O)CN1CCC(Cc2ccccc2)CC1 (stereo not given)	18.9	·	8.6	·
COc1ccc(-c2ccc(C#N)c(SCC(=O)Nc3sc4c(c3C#N)CCC4)n2)cc1OC	-11.2	14.6µM*	1.2	?
COc1ccc(-c2nnc(SCc3ccccc3)n2N)cc1	60.8*	0.2%	44.0*	4.8%
Cc1ccccc1NC(=O)CN1C(=O)c2ccccc2C1=O	·	0.3%[46.1 µM]	0.8	6.1%[46.1 µM]
Cc1ccc(C(=O)NNC(=O)CSc2n[nH]c(-c3cccnc3)n2)cc1	-5.1	1.7%	-2.2	3.8%[46.1 µM]
Cc1nnc(SCC(=O)NCc2ccco2)n1-c1ccc(F)cc1	31.8	5.1%	2.8	3.7%
O=C1C(c2c(O)[nH]c3ccccc23)=Nc2ccccc21	35.9	·	18.2	·
CC(C)(C)c1ccc(NC(=O)CON=C(N)c2ccccc2)cc1	·	-11.2%	·	?
N#CC1=C2SC=C(c3ccc(Br)cc3)N2CCCC1=O	118.0*	3.2%[46.1 µM]	43.6*	?
NS(=O)(=O)c1ccc(-c2ccc(/C=N/Nc3ccc(C(=O)O)cc3)o2)cc1	17.9	·	41.4*	·
CCOC(=O)OC[C@H]1O[C@H](c2ccc(C(C)=O)cc2)C=C[C@H]1Oc1ccc(-c2ccccc2)cc1	·	?	·	2.8%[14.2 µM]
CCS(=O)(=O)c1c([N+](=O)[O-])ncn1C	-13.0	-1.2%	-5.2	0.0%
CCC(=O)NC(=S)Nc1ccc(NC(=O)c2ccc(OC)cc2)cc1	-10.5	-5.9%	-2.1	-29.5%
COc1ccc(-n2ccnc(SCC(=O)NCc3ccccc3Cl)c2=O)cc1	1.0	·	7.1	·
CCOc1ccccc1N(CC(=O)N1CCOCC1)S(=O)(=O)c1ccc(SC)cc1	-9.2	5.62µM*	0.3	?
O=C(c1ccc2c(c1)OCO2)N1CCc2ccccc2C1	55.1*	?	70.4*	21.5%
CNC(=O)c1sc(-c2ccccc2)nc1C	132.2*	9.4%	39.3*	?
COc1ccc(N(C(=O)CCC(=O)Nc2cc(C)on2)C(C(=O)NC2CCCC2)c2ccco2)cc1 (stereo not given)	20.6	2.5%	-1.8	-2.3%[46.1 µM]
COc1cc(OC)cc(C(=O)Nc2ccc3c(c2)OCCO3)c1	·	-8.3%[46.1 µM]	25.7*	?
COc1ccc(NC(=O)C2CCCN2C(=O)NC2CCCCC2)c(OC)c1 (stereo not given)	-4.6	5.4%	-6.7	-0.5%[46.1 µM]
Cc1ccc(C2=C(O)c3ccccc3C(=O)C2=O)cc1	-5.5	·	-2.8	·
O=C(OCC#CCSc1nnc(-c2ccc(Br)cc2)o1)c1cccs1	36.9	17.4%	12.9	11.1%
SMILES	Shiga inhibitor	LASV entry inh	CHX counter	MARV entry inh
CCN(CC)C(=O)c1ccc(COc2ccccc2Cl)cc1	48.1*	?	19.5	?
COc1cccc(NC(=S)Nc2cc(C)cc(C)n2)c1	56.1*	7.7%	49.2*	?
Nc1nonc1NC(=O)NN=C1CCCCC1	44.1	5.1%	1.0	-6.1%
CCc1ccc(C(=O)N/N=C(\C)c2ccncc2)s1	70.3*	·	37.1*	·
O=C(Cc1c[nH]c2ccccc12)NNCc1ccc(N(CCCl)CCCl)cc1	·	3.55µM*	·	1.58µM*
CC(NCc1ccc2c(c1)OCO2)C(=O)N1CCc2ccccc21 (stereo not given)	-4.7	-10.6%	-2.6	0.4%
CC(=O)c1ccc(OCCCC(=O)Nc2cccc(-c3nn[nH]n3)c2)cc1	-3.1	?	-2.7	9.0%[46.1 µM]
CC(=O)c1cnc2c(-c3ccccc3)cnn2c1C	27.3	11.3%	18.5*	?
Cc1cccc(/C=N\Nc2nnc(-c3ccccc3)c(=O)[nH]2)c1	-9.7	-13.5%	-1.5	0.4%
O=C(COc1ccc(F)cc1F)N1CCCCCCC1	2.6	4.2%	4.9	-7.9%
CC(=O)c1ccc(Nc2nc3ccc(C)cc3n3cnnc23)cc1	28.5	-16.2%[46.1 µM]	16.6*	1.5%[46.1 µM]
COc1ccc(C(=O)Nc2ccc(S(=O)(=O)NCc3ccco3)cc2)cc1OC	14.5	-4.2%	-1.6	6.4%
